Results as given in PubChem BioAssay (Tox21).
Unmarked numbers belong to inactive results. Records with an inconclusive call do not appear. Entries that show only a call come without a potency. Activity calls are given as the source filed them. Unless noted, calls follow the shape of the dose curve; as a rule, active = well fitted curve in the direction sought with a large enough effect in the repeat runs; inconclusive = weak or mixed curves; inactive = no such curve, though single readings can be large; an effect the other way counts as inactive or inconclusive.

What was measured:
[1] = qHTS RealTime-Glo MT Cell Viability Assay in HEK293 cells - 0 hour (AID 1224880); also: top concentration of the series differs between compounds; nearly all actives have a fitted effect of over 45% in size
Method in brief: (§1)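 Nonlytic bioluminescent viability monitoring. HEK293 at 600 cells/well with reagent; 5 h settle; compound transfer by pintool; plates held at 37 C and read at set time points.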

[2] = A CellTox Green Cytotoxicity Assay to monitor cytotoxicity in HEK293 cells - 32 hour (AID 1224881); also: nearly all actives have a fitted effect of over 40% in size
Method in brief: (§2)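 Cytotoxicity was tracked continuously in HEK293 cells by a DNA-binding dye excluded from viable cells. Compounds were transferred in DMSO 5 h after seeding; fluorescence was recorded at intervals up to 40 h.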

[3] = A CellTox Green Cytotoxicity Assay to monitor cytotoxicity in HepG2 cells - 0 hour (AID 1224882); also: nearly all actives have a fitted effect of over 35% in size
Method in brief: (§3)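 Real-time, homogeneous cytotoxicity readout: dead-cell DNA staining by CellTox Green in HepG2 monolayers, fluorescence measured at timed intervals up to 40 h of continuous compound exposure.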

[4] = A CellTox Green Cytotoxicity Assay to monitor cytotoxicity in HepG2 cells - 32 hour (AID 1224883); also: nearly all actives have a fitted effect of over 50% in size
Method in brief: as §3

[5] = A CellTox Green Cytotoxicity Assay to monitor cytotoxicity in HEK293 cells - 8 hour (AID 1224884); also: nearly all actives have a fitted effect of over 35% in size
Method in brief: as §2

[6] = qHTS RealTime-Glo MT Cell Viability Assay in HepG2 cells - 16 hour (AID 1224885); also: nearly all actives have a fitted effect of over 50% in size
Method in brief: (§4)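 Compound treatment began 5 h after plating HepG2 cells (600/well) with NanoLuc luciferase and prosubstrate. Plates stayed at 37 C for 40 h; luminescence was captured at six time points, 0 h through 40 h.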

[7] = qHTS RealTime-Glo MT Cell Viability Assay in HEK293 cells - 24 hour (AID 1224886); also: top concentration of the series differs between compounds; nearly all actives have a fitted effect of over 50% in size
Method in brief: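 Quantitative high-throughput screen of the Tox21 10K library in HEK293: cells and RealTime-Glo reagents plated together, compound added at 5 h, luminescence monitored through 40 h at 37 C.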

[8] = qHTS RealTime-Glo MT Cell Viability Assay in HEK293 cells - 8 hour (AID 1224887); also: top concentration of the series differs between compounds; nearly all actives have a fitted effect of over 50% in size
Method in brief: as §1

[9] = A CellTox Green Cytotoxicity Assay to monitor cytotoxicity in HEK293 cells - 16 hour (AID 1224888); also: nearly all actives have a fitted effect of over 35% in size
Method in brief: as §2

[10] = qHTS RealTime-Glo MT Cell Viability Assay in HepG2 cells - 0 hour (AID 1224889); also: nearly all actives have a fitted effect of over 50% in size
Method in brief: as §4

[11] = A CellTox Green Cytotoxicity Assay to monitor cytotoxicity in HepG2 cells - 8 hour (AID 1224890); also: nearly all actives have a fitted effect of over 45% in size
Method in brief: as §3

[12] = qHTS assay to identify small molecule antagonists of the estrogen receptor alpha (ER-alpha) signaling pathway using the BG1 cell line in the presence of 0.1 nM 17-beta-estradiol - cell viability counter screen (AID 1259241); also: nearly all actives have a fitted effect of over 40% in size
Method in brief: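 Cytotoxicity counter-screen: live-cell protease activity measured by fluorescence (30 min reagent step) in the same wells. Cells were VM7Luc4E2 with endogenous ER-alpha and ERE-driven luciferase, treated 22 hr at 37C alongside 0.1 nM 17beta-estradiol final.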

[13] = qHTS assay to identify small molecule antagonists of the androgen receptor (AR) signaling pathway using the MDA cell line in the presence of 0.5 nM R1881 - cell viability counter screen (AID 1259242); also: nearly all actives have a fitted effect of over 45% in size
Method in brief: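 Cytotoxicity toward MDA-kb2 cells is measured by CellTiter-Fluor live-cell protease fluorescence after 16 hr compound exposure at 37C in the presence of 0.5 nM R1881 stimulator.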

[14] = target: Androgen receptor (Homo sapiens) (UniProt P10275); assay: qHTS assay to identify small molecule antagonists of the androgen receptor (AR) signaling pathway using the MDA cell line in the presence of 0.5 nM R1881 (AID 1259243); also: nearly all actives have a fitted effect of over 50% in size
Sequence of Androgen receptor (Homo sapiens) (P10275 whole entry, looked up): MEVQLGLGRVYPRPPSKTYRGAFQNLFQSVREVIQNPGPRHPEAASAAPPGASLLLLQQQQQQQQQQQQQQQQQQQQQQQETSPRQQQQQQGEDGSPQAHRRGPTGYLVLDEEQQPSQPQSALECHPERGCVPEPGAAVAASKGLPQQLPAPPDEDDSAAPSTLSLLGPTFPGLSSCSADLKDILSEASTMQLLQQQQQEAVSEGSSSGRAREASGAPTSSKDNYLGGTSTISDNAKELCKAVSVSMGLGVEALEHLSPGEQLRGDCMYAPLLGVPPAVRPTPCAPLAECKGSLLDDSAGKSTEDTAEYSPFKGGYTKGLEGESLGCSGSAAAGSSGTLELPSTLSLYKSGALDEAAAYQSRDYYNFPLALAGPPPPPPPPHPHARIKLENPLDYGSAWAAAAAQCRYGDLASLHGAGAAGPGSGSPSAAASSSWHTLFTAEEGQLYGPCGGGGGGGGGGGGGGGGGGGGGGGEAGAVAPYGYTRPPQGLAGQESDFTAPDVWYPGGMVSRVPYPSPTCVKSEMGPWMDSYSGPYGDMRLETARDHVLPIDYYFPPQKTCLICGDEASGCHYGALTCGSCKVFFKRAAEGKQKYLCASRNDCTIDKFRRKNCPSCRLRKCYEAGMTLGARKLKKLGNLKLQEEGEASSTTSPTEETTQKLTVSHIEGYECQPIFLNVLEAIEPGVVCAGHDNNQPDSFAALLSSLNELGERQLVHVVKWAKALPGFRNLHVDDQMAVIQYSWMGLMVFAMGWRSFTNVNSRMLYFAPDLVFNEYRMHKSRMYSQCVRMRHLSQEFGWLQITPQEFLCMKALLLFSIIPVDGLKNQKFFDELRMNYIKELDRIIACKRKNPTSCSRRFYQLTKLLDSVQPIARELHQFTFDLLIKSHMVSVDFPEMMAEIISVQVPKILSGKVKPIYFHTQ
Method in brief: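 Steps: seed MDA-kb2 cells, incubate 5 hr at 37C; pin-transfer compounds in DMSO; add R1881 to 0.5 nM final; incubate 16 hr; add ONE-Glo, wait 30 min at room temperature; read luminescence.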

[15] = target: Estrogen receptor (Homo sapiens) (UniProt P03372); assay: qHTS assay to identify small molecule antagonists of the estrogen receptor alpha (ER-alpha) signaling pathway using the BG1 cell line in the presence of 0.1 nM 17-beta-estradiol (AID 1259244); also: nearly all actives have a fitted effect of over 50% in size
Sequence of Estrogen receptor (Homo sapiens) (P03372 whole entry, looked up): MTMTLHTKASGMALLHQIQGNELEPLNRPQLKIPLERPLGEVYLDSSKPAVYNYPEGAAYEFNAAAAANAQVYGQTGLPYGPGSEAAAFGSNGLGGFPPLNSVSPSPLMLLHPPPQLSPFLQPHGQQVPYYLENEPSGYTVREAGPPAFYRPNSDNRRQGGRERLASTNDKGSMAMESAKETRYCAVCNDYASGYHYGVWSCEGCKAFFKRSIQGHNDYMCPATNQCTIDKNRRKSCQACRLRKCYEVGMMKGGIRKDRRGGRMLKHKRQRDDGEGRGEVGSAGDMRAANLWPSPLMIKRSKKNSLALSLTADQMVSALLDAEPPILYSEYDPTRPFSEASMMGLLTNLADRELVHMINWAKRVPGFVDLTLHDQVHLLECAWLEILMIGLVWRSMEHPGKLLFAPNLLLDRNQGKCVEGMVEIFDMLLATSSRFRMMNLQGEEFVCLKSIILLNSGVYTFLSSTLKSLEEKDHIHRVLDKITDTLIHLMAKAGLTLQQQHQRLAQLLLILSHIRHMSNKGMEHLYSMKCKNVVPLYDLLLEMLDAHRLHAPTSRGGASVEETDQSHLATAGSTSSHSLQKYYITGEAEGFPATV
Method in brief: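 After 5 days in hormone-depleted medium (charcoal-stripped serum, no phenol red), VM7Luc4E2 cells were seeded, incubated 24 h, then co-treated with compound and 0.1 nM (final) estradiol for 22 h before luminescence detection.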

[16] = qHTS assay to identify small molecule HDAC inhibitors (AID 1259364); also: nearly all actives have a fitted effect of over 45% in size; also: potency is read from the fitted curve at half-maximal effect
Method in brief: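 Homogeneous cell-based luminescent assay of endogenous class I/II HDAC activity; HCT-116 cells, 2 h compound exposure, 30 min HDAC-Glo development at RT.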

[17] = qHTS assay to identify small molecule HDAC inhibitors - cell viability counter screen (AID 1259365)
Method in brief: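 CellTiter-Glo luminescence (30 min, room temperature) reported viability after a 2 h compound exposure at 37 C. Cells: wild-type HCT-116, 1,500 per well, seeded the night before.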

[18] = qHTS assay to identify small molecule antagonists of the sonic hedgehog signaling (Shh) pathway - cell viability counter screen (AID 1259367); also: nearly all actives have a fitted effect of over 55% in size
Method in brief: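 Seed 3T3 Gli1-Luc cells at 2,000 per well; incubate 4 hr; add compound in DMSO, then conditioned medium; incubate at 37C with 5% CO2; add CellTiter-Fluor after 23 hr; read fluorescence 1 hr later.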

[19] = qHTS assay to identify small molecule agonists of the sonic hedgehog signaling (Shh) pathway - cell viability counter screen (AID 1259366); also: nearly all actives have a fitted effect of over 50% in size
Method in brief: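 Cytotoxicity counter screen: CellTiter-Fluor reagent added after 23 h compound exposure, then 1 h at 37C and fluorescence read. Cells were 3T3 Gli1-Luc, seeded 2,000 per well and dosed 4 h post-plating.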

[20] = qHTS assay to identify small molecule phospholipidosis (PLD) inducers (AID 1259344; active = well fitted curve in the direction sought with a large enough effect; an effect the other way counts as inactive or inconclusive)
Method in brief: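 Quantitative HTS in HepG2: compound plus LipidTOX Red dye for 24 h, paraformaldehyde fixation with Hoechst 33342, widefield high-content imaging; amiodarone as positive and DMSO as negative control.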

SMILES	outcome [1]	Potency [2]	Potency [3]	Potency [4]	Potency [5]	outcome [6]	Potency [7]	Potency [8]	Potency [9]	Potency [10]	Potency [11]	outcome [12]	outcome [13]	Potency [14]	outcome [15]	Potency [16]	outcome [17]	outcome [18]	Potency [19]	Potency [20]
CC1=CCC2C(C1)C2(C)C (centres undefined)	inactive	inactive	inactive	inactive	inactive	inactive	inactive	inactive	inactive	inactive	inactive	inactive	inactive	inactive	inactive	inactive	inactive	inactive	–	–
COc1cc(CCC(C)=O)ccc1O	inactive	inactive	inactive	inactive	inactive	inactive	inactive	inactive	inactive	inactive	inactive	inactive	inactive	inactive	–	inactive	inactive	inactive	inactive	–
OCCN1C[C@H](O)[C@@H](O)[C@H](O)[C@H]1CO	inactive	inactive	inactive	inactive	inactive	inactive	inactive	inactive	inactive	inactive	inactive	inactive	inactive	inactive	inactive	–	inactive	inactive	inactive	inactive
CCCCCOC(=O)Nc1nc(=O)n([C@@H]2O[C@H](C)[C@@H](O)[C@H]2O)cc1F	inactive	inactive	inactive	inactive	inactive	inactive	inactive	inactive	inactive	inactive	inactive	inactive	inactive	–	inactive	inactive	inactive	inactive	inactive	inactive
NC1CCN(c2cccc(Cl)n2)CC1	inactive	inactive	inactive	inactive	inactive	inactive	inactive	inactive	inactive	inactive	inactive	inactive	inactive	inactive	–	inactive	inactive	inactive	inactive	inactive
O=S(=O)(O)c1ccccc1O	inactive	inactive	inactive	inactive	inactive	inactive	inactive	inactive	inactive	inactive	inactive	inactive	inactive	inactive	inactive	inactive	–	inactive	inactive	–
C[N+](C)(C)CC[N+]1(C)Cc2c(Cl)c(Cl)c(Cl)c(Cl)c2C1	inactive	inactive	inactive	inactive	inactive	inactive	inactive	inactive	inactive	inactive	inactive	inactive	inactive	–	inactive	inactive	–	inactive	inactive	inactive
NCCNC(=O)c1ccc(Cl)cn1	inactive	inactive	inactive	inactive	inactive	inactive	inactive	inactive	inactive	inactive	inactive	inactive	inactive	–	inactive	inactive	inactive	inactive	inactive	inactive
Nc1cc(C(Cl)=C(Cl)Cl)c(S(N)(=O)=O)cc1S(N)(=O)=O	inactive	inactive	inactive	inactive	inactive	inactive	inactive	inactive	inactive	inactive	inactive	inactive	inactive	–	inactive	inactive	inactive	inactive	inactive	inactive
COc1ccc(COC=O)cc1	inactive	inactive	inactive	inactive	inactive	inactive	inactive	inactive	inactive	inactive	inactive	inactive	inactive	–	inactive	inactive	inactive	inactive	inactive	–
CCO[Si](C)(OCC)OCC	inactive	inactive	inactive	inactive	inactive	inactive	inactive	inactive	inactive	inactive	inactive	inactive	inactive	–	inactive	inactive	–	inactive	inactive	–
CC/C=C\C#N	inactive	inactive	inactive	inactive	inactive	inactive	inactive	inactive	inactive	inactive	inactive	inactive	inactive	–	inactive	inactive	–	inactive	inactive	–
COc1ccc(N=[N+]([O-])c2ccc(OC)cc2)cc1	inactive	inactive	inactive	inactive	inactive	inactive	inactive	inactive	inactive	inactive	inactive	inactive	inactive	–	inactive	1.08 µM (active)	inactive	inactive	inactive	–
Cc1cc(C)c(NC(=O)CN(CC(=O)O)CC(=O)O)c(C)c1Br	inactive	inactive	inactive	inactive	inactive	inactive	inactive	inactive	inactive	inactive	inactive	inactive	inactive	–	–	inactive	inactive	inactive	–	inactive
O=C1OC(=O)c2cc([N+](=O)[O-])ccc21	inactive	inactive	inactive	inactive	inactive	inactive	inactive	inactive	inactive	inactive	inactive	inactive	inactive	–	inactive	inactive	inactive	inactive	inactive	–
O=C(O)C(O)[C@H](O)[C@@H](O)[C@H](O)[C@H](O)CO (some centres undefined)	inactive	inactive	inactive	inactive	inactive	inactive	inactive	inactive	inactive	inactive	inactive	inactive	inactive	–	inactive	inactive	inactive	inactive	inactive	–
CO	inactive	inactive	inactive	inactive	inactive	inactive	inactive	inactive	inactive	inactive	inactive	inactive	inactive	–	–	inactive	inactive	inactive	inactive	inactive
CNc1ncnc2nc[nH]c12	inactive	inactive	inactive	inactive	inactive	inactive	inactive	inactive	inactive	inactive	inactive	inactive	inactive	–	inactive	inactive	inactive	inactive	inactive	–
Cc1ccc(Nc2ccc(O)c3c2C(=O)c2ccccc2C3=O)cc1	inactive	inactive	inactive	inactive	inactive	inactive	inactive	inactive	inactive	inactive	inactive	inactive	inactive	–	inactive	inactive	inactive	inactive	–	–
CC(C)(O)c1ccccc1	inactive	inactive	inactive	inactive	inactive	inactive	inactive	inactive	inactive	inactive	inactive	inactive	inactive	–	inactive	inactive	inactive	inactive	inactive	–
O=[N+]([O-])c1ccc(CCO)cc1	inactive	inactive	inactive	inactive	inactive	inactive	inactive	inactive	inactive	inactive	inactive	inactive	inactive	–	inactive	inactive	inactive	inactive	inactive	–
CCCCCCCCCCCCCCCCCC(=O)OCCCCCCCCCCCCCC(C)C	inactive	inactive	inactive	inactive	inactive	inactive	inactive	inactive	inactive	inactive	inactive	inactive	inactive	–	inactive	inactive	inactive	inactive	inactive	–
NS(=O)(=O)c1cc(C2(O)NC(=O)c3ccccc32)ccc1Cl (centres undefined)	inactive	inactive	inactive	inactive	inactive	inactive	inactive	inactive	inactive	inactive	inactive	inactive	inactive	–	–	inactive	inactive	inactive	inactive	inactive
CC(C)(C)CC(C)(C)N	inactive	inactive	inactive	inactive	inactive	inactive	inactive	inactive	inactive	inactive	inactive	inactive	inactive	–	inactive	inactive	inactive	inactive	inactive	–
c1ccc2cnncc2c1	inactive	inactive	inactive	inactive	inactive	inactive	inactive	inactive	inactive	inactive	inactive	inactive	inactive	–	inactive	inactive	–	inactive	inactive	–
COc1ccc2cc(C=O)ccc2c1	inactive	inactive	inactive	inactive	inactive	inactive	inactive	inactive	inactive	inactive	inactive	inactive	inactive	–	inactive	inactive	inactive	inactive	–	–
COCCOC(=O)CC#N	inactive	inactive	inactive	inactive	inactive	inactive	inactive	inactive	inactive	inactive	inactive	inactive	inactive	–	inactive	inactive	inactive	inactive	inactive	–
CC(=O)O[C@H](CC(=O)[O-])C[N+](C)(C)C	inactive	inactive	inactive	inactive	inactive	inactive	inactive	inactive	inactive	inactive	inactive	inactive	inactive	–	inactive	inactive	inactive	inactive	inactive	–
Nc1ncnc2c1ncn2Cc1c(F)cccc1Cl	inactive	inactive	inactive	inactive	inactive	inactive	inactive	inactive	inactive	inactive	inactive	inactive	inactive	–	inactive	–	inactive	inactive	–	–
